PubChem BioAssay (EPA / NIEHS)
The source made the active and inactive calls. How the source made its calls: active means hit-call score of the fitted dose curve at least 0.9, where 1 is the maximum; inactive means score below 0.9.

Experiments:
[1] = ATG_PBREM_CIS: Attagene CIS-FACTORIAL HepG2 Assay for human Phenobarbital-responsive Enhancer Module (PBREM) (AID 2282955); details: HepG2 PBREM cis-reporter, Attagene multiplexed transcription; actives raise or lower the signal
How it was run: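 Cells were transfected with cis-element reporter units and treated for 24 h, after which RNA was extracted and reporter transcripts measured by RT-PCR and capillary electrophoresis.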

[2] = molecular target: Paired box protein Pax-6 (Homo sapiens) (UniProt P26367); experiment: ATG_Pax6_CIS: Attagene CIS-FACTORIAL HepG2 Assay for human Paired Box 6 (PAX6) (AID 2282956); details: HepG2 CIS-FACTORIAL PAX6 reporter transcription, RNA readout; actives raise or lower the signal
Sequence of Paired box protein Pax-6 (Homo sapiens) (P26367 whole entry, looked up): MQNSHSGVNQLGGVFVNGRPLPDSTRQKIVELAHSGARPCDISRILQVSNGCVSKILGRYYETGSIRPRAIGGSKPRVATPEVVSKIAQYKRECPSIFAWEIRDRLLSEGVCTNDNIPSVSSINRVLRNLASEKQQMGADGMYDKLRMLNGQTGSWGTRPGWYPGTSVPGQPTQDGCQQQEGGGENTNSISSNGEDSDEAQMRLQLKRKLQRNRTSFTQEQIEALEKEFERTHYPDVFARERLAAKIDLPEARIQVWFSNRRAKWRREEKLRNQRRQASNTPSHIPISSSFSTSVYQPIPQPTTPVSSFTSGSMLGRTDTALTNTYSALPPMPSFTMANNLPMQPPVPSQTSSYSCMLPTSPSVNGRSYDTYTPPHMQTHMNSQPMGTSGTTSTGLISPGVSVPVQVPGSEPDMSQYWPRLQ
How it was run: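 Readout: reporter transcript fluorescence after RT-PCR and capillary electrophoresis. Cells: HepG2, transiently transfected with cis-regulated MRTUs. Exposure 24 h. Gain or loss of signal fitted bidirectionally relative to DMSO.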

[3] = ATG_PXRE_CIS: Attagene CIS-FACTORIAL HepG2 Assay for human Pregnane X Receptor Element (PXRE) (AID 2282957); details: HepG2 Attagene CIS-FACTORIAL PXRE reporter, mRNA; actives raise or lower the signal
How it was run: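 Read-out: fluorescence of reporter-specific RT-PCR products resolved by capillary electrophoresis, fitted bidirectionally relative to DMSO. Human HepG2 liver cells carried transfected cis-promoter reporter units and were exposed to chemicals for 24 h.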

[4] = ATG_PPRE_CIS: Attagene CIS-FACTORIAL HepG2 Assay for human Peroxisome Proliferator-activated Response Element (PPRE) (AID 2282958); details: HepG2 PPRE cis-element reporter, Attagene transcription factor profiling; actives raise or lower the signal
How it was run: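 In this cell-based multiplex, a PPRE cis element drives a reporter sequence in transiently transfected HepG2 cells. Following 24 h treatment, labeled cDNA amplicons are sized and quantified by capillary electrophoresis, with DMSO defining baseline.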

[5] = ATG_RORE_CIS: Attagene CIS-FACTORIAL HepG2 Assay for human RAR-related Orphan Receptor Element (RORE) (AID 2282959); details: HepG2 Attagene cis-factorial RORE reporter, mRNA; actives raise or lower the signal
How it was run: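 Endogenous factor activity at a cis response element is read as reporter transcript levels in HepG2 cells, 24 h post-dose. Transcripts are quantified by RT-PCR with capillary electrophoresis, and data fitted in both directions against DMSO.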

[6] = ATG_Sox_CIS: Attagene CIS-FACTORIAL HepG2 Assay for human SRY-box transcription factor (SOX) (AID 2282960); details: HepG2 Attagene cis-factorial SOX reporter, mRNA; actives raise or lower the signal
How it was run: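 Measures mRNA induction of a SOX1-associated reporter in HepG2 after 24 h dosing. Fluorescently labelled RT-PCR fragments are separated by capillary electrophoresis, and gain or loss relative to DMSO control is fitted.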

[7] = molecular target: Transcription factor Sp1 (Homo sapiens) (UniProt P08047); experiment: ATG_Sp1_CIS: Attagene CIS-FACTORIAL HepG2 Assay for human Specificity Protein 1 (Sp1) (AID 2282961); details: HepG2 Sp1 cis-reporter transcription, actives raise or lower the signal
Sequence of Transcription factor Sp1 (Homo sapiens) (P08047 whole entry, looked up): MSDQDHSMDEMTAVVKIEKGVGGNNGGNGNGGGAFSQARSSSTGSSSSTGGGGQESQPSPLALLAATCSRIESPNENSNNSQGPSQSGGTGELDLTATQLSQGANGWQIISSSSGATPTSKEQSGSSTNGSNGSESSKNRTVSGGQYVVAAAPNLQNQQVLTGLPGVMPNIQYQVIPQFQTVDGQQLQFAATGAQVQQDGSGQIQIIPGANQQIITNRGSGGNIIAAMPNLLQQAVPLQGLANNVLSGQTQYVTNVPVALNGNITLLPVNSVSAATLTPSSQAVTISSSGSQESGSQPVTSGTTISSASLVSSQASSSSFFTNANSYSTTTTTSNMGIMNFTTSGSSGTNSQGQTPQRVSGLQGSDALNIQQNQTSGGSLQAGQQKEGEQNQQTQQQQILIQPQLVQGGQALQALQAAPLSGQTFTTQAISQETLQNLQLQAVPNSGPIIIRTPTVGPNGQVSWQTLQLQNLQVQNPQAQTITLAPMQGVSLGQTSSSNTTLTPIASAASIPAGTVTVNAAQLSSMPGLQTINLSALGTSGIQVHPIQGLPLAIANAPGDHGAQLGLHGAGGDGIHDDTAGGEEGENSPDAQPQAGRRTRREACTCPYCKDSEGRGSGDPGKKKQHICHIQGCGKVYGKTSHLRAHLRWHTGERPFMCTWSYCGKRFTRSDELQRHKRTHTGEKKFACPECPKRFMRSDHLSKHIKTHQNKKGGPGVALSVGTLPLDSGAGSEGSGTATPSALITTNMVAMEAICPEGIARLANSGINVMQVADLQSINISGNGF
How it was run: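 Cells: HepG2, transiently transfected with cis-regulated multiplexed reporters. Exposure: 24 h. Detection: reporter transcripts amplified, fluorescently labeled, restriction-digested and sized by capillary electrophoresis. Analysis: bidirectional fit relative to DMSO.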

[8] = ATG_SREBP_CIS: Attagene CIS-FACTORIAL HepG2 Assay for human Sterol Regulatory Element Binding (SREBP) (AID 2282962); details: HepG2 Attagene cis-factorial SREBP reporter, mRNA; actives raise or lower the signal
How it was run: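 Readout: fluorescent reporter-transcript peaks resolved by capillary electrophoresis after RT-PCR. Cells were human HepG2 carrying transfected cis-promoter reporter constructs, dosed for 24 h. Gain or loss of signal was fitted against DMSO controls.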

[9] = molecular target: Signal transducer and activator of transcription 3 (Homo sapiens) (UniProt P40763); experiment: ATG_STAT3_CIS: Attagene CIS-FACTORIAL HepG2 Assay for human Signal Transducer and Activator of Transcription 3 (STAT3) (AID 2282963); details: HepG2, Attagene cis-factorial STAT3 reporter transcription; actives raise or lower the signal
Sequence of Signal transducer and activator of transcription 3 (Homo sapiens) (P40763 whole entry, looked up): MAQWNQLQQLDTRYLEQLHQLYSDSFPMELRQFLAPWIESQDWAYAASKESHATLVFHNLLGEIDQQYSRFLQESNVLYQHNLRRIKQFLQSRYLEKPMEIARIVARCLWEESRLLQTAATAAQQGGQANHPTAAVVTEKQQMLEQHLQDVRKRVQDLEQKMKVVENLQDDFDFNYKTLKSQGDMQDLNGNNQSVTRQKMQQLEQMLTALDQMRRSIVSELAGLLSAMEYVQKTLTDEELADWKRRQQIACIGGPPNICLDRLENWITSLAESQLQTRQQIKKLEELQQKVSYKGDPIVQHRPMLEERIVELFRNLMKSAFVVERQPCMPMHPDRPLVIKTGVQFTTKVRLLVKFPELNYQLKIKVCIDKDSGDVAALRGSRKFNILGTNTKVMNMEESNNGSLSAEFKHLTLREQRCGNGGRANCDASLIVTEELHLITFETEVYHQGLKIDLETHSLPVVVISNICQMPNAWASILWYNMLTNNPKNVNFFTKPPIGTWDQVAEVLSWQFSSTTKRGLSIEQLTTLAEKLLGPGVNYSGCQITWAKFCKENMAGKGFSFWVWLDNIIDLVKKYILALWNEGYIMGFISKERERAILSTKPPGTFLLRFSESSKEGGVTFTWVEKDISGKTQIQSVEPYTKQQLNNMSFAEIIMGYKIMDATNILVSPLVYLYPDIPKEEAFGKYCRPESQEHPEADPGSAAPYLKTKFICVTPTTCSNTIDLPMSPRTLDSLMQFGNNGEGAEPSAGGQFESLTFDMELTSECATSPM
How it was run: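 Readout is reporter transcript quantified by RT-PCR and capillary electrophoresis, with 6-FAM primer extension and HpaI digestion. Total RNA is taken 24 h after dosing transiently transfected HepG2 carrying cis-regulated reporter units. Bidirectional fit against DMSO.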

[10] = ATG_TA_CIS: Attagene CIS-FACTORIAL HepG2 Assay for human TA Basal Promoter (AID 2282964); details: HepG2 Attagene CIS-factorial TA basal promoter reporter; actives raise or lower the signal
How it was run: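 HepG2 cells transiently transfected with multiplexed cis-promoter reporter units, dosed 24 h. Reporter mRNA measured by RT-PCR, 6-FAM labelling, HpaI digestion and capillary electrophoresis; bidirectional fit versus DMSO baseline, serving as background control.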

Row | Structure (SMILES) | AC50 [1] | outcome [2] | AC50 [3] | outcome [4] | AC50 [5] | outcome [6] | AC50 [7] | AC50 [8] | outcome [9] | outcome [10] | outcome [7] | outcome [5] | outcome [1] | outcome [8] | outcome [3] | AC50 [4]
1 | COP(=S)(OC)SCn1nnc2ccccc2c1=O | 36.3 µM (active) | inactive | 5.87 µM (active) | inactive | 31 µM (active) | inactive | 32.5 µM (active) | 19.8 µM (active) | inactive | inactive |  |  |  |  |  | 
2 | COC(=O)N(C(=O)N1CO[C@@]2(C(=O)OC)Cc3cc(Cl)ccc3C2=N1)c1ccc(OC(F)(F)F)cc1 |  | inactive | 1.24 µM (active) | inactive | 13.2 µM (active) | inactive |  | 5.39 µM (active) | inactive | inactive | inactive |  |  |  |  | 
3 | CC(C)N1C(=O)c2ccccc2NS1(=O)=O |  | inactive | 12.1 µM (active) | inactive |  | inactive |  | 50 µM (active) | inactive | inactive | inactive | inactive |  |  |  | 
4 | Nc1cnn(-c2ccccc2)c(=O)c1Cl |  | inactive | 81.5 µM (active) | inactive |  | inactive |  |  | inactive | inactive | inactive | inactive | inactive | inactive |  | 
5 | CNC(=O)Oc1cccc2ccccc12 |  | inactive | 37.9 µM (active) |  |  | inactive |  |  | inactive | inactive | inactive | inactive | inactive | inactive |  | 
6 | Nc1c(Cl)c(F)nc(OCC(=O)O)c1Cl |  | inactive | 50 µM (active) |  |  | inactive |  |  | inactive | inactive | inactive | inactive | inactive | inactive |  | 
7 | COP(=O)(OC)O/C(C)=C/C(=O)N(C)C |  | inactive | 68.5 µM (active) | inactive |  | inactive |  |  | inactive | inactive | inactive | inactive |  | inactive |  | 
8 | CC1(C)C(C=C(Cl)Cl)C1C(=O)OC(C#N)c1cccc(Oc2ccccc2)c1 (stereo not given) | 13.1 µM (active) | inactive | 2.32 µM (active) |  |  | inactive |  |  | inactive | inactive | inactive | inactive |  | inactive |  | 
9 | COCc1cnc(C2=NC(C)(C(C)C)C(=O)N2)c(C(=O)O)c1 (stereo not given) |  | inactive |  | inactive |  | inactive |  |  | inactive | inactive | inactive | inactive | inactive | inactive | inactive | 
10 | Cc1nc(N(C)C)nc(OC(=O)N(C)C)c1C |  | inactive | 50 µM (active) | inactive |  | inactive |  |  | inactive | inactive | inactive | inactive |  | inactive |  | 
11 | OC(c1ccc(Cl)cc1)(c1ccc(Cl)cc1)C(Cl)(Cl)Cl |  | inactive | 2.86 µM (active) | inactive |  | inactive |  |  | inactive | inactive | inactive |  | inactive | inactive |  | 
12 | COc1ccc(-c2ccccc2)cc1NNC(=O)OC(C)C | 15.9 µM (active) | inactive | 3.69 µM (active) |  |  | inactive |  | 15.2 µM (active) | inactive | inactive | inactive | inactive |  |  |  | 
13 | COC(=O)c1c(C(F)F)nc(C(F)(F)F)c(C2=NCCS2)c1CC(C)C | 0.876 µM (active) | inactive | 0.123 µM (active) |  | 26.8 µM (active) | inactive |  |  | inactive | inactive | inactive |  |  | inactive |  | 50 µM (active)
14 | COc1cc(Cl)c(OC)cc1Cl |  | inactive | 50 µM (active) |  |  | inactive |  |  | inactive | inactive | inactive |  |  | inactive |  | 
15 | CN/C(=N\[N+](=O)[O-])NCc1cnc(Cl)s1 |  | inactive |  |  |  | inactive |  |  | inactive | inactive | inactive | inactive | inactive | inactive | inactive | 
16 | O=C1C2CC=CCC2C(=O)N1SC(Cl)(Cl)Cl (stereo not given) |  | inactive |  | inactive |  | inactive |  |  | inactive | inactive | inactive |  | inactive | inactive | inactive | 
17 | Nc1c(Cl)c(Cl)nc(C(=O)O)c1Cl |  | inactive | 69.5 µM (active) | inactive |  | inactive |  |  | inactive | inactive | inactive | inactive |  | inactive |  | 
18 | CC(C)(C)C(=O)C(Oc1ccc(Cl)cc1)n1cncn1 (stereo not given) | 19.5 µM (active) | inactive | 5.02 µM (active) |  |  | inactive |  |  | inactive | inactive | inactive | inactive |  | inactive |  | 50 µM (active)
19 | CSC(=O)c1c(C(F)F)nc(C(F)(F)F)c(C(=O)SC)c1CC(C)C |  | inactive | 0.451 µM (active) | inactive |  | inactive |  |  | inactive | inactive | inactive | inactive | inactive | inactive |  | 
